Data from PubChem BioAssay AID485346 (Sanford-Burnham Center for Chemical Genomics, 2010).
The campaign covered roughly 330,000 compounds. About 10,000 (3%) were called active. What follows is part of a selection rich in actives, with near analogues and random picks from the rest. Values without a mark were called inactive.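 Rule for the calls: active = inhibition of at least 50% at 8 µM in the primary screen; inactive = the rest.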

target: Protein Mdm4 (Homo sapiens) + E3 ubiquitin-protein ligase Mdm2 (Homo sapiens) (UniProt O15151+Q00987); test: inhibitors of human Mdm2-MdmX association, primary screen, cell-based, luminescence, split luciferase, SaOS-2, uHTS (AID 485346); conditions: SaOS-2 split-luciferase Mdm2/MdmX complementation, at 8 µM, hits give high values
Sequence (O15151 whole entry, looked up): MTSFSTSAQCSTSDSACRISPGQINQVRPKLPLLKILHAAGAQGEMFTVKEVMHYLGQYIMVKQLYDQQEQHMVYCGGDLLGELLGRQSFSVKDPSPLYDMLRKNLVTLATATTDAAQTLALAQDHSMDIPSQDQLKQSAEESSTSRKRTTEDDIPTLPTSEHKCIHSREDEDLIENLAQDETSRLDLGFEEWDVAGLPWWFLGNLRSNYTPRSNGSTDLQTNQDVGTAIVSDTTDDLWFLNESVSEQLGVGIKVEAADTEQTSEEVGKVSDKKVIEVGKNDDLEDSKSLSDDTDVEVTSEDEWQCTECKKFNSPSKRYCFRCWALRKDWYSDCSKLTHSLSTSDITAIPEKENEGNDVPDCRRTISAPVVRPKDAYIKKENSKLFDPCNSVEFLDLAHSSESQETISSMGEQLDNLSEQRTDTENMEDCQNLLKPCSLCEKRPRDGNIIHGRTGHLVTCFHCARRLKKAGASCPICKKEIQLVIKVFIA
Sequence (Q00987 whole entry, looked up): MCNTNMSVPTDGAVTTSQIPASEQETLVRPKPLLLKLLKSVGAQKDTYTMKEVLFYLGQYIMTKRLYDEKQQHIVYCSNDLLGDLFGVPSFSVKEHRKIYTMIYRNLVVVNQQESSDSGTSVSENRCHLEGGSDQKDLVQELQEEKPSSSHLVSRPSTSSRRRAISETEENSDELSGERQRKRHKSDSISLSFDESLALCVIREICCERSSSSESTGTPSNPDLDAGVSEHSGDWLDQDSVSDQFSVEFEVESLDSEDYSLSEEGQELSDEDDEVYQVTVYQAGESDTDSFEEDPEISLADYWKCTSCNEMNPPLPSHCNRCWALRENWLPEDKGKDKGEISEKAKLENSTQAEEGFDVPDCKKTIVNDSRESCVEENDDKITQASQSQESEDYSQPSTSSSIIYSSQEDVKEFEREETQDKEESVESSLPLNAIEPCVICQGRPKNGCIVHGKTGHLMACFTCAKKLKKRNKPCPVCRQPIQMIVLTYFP

SMILES | inhibition
CCCCCOC(=O)C1=C(C)Nc2nnnn2C1c1ccc(OC)c(OC)c1OC (stereo unspecified) | -18%
Cc1ccc(/C=N/NC(=O)C2=NNC(c3ccccc3)(c3ccccc3)C2)c(O)c1 | 42.2%
CC1=C(C(=O)OC2CCCCC2)C(c2cccnc2)n2ncnc2N1 (stereo unspecified) | 18.3%
COc1cc(OC)c(S(=O)(=O)Nc2ccccc2C(=O)O)cc1S(=O)(=O)Nc1ccccc1C(=O)O | 13.2%
OC(COc1ccc(Br)cc1)CN1CCCC1 (stereo unspecified) | 2.28%
Cc1cc(C(=O)COC(=O)CNC(=O)c2ccc(F)cc2)c(C)n1Cc1ccco1 | 56.9% (active)
COc1ccc(C(=O)CSc2nnc(NC(=O)C3CC(=O)N(c4cccc(OC)c4)C3)s2)cc1 (stereo unspecified) | -12.2%
Cc1ccc(S(=O)(=O)N2[C@@H](c3ccc(Br)cc3)C(C(=O)O)=C[C@H]2CC2CCCC2)cc1 | 30.4%
Cc1ccc(C(=O)N/C(=C/c2ccc(-c3cccc([N+](=O)[O-])c3)o2)C(=O)NCCCN(C)C)cc1 | 78.3% (active)
C=CCNC(=O)/C(=C\c1cccc([N+](=O)[O-])c1)NC(=O)c1ccccc1 | 22.1%
Cc1ccc(NC(=O)CSc2cccc3cccnc23)c(C)c1 | 28.1%
O=C(COC(=O)/C=C/c1ccc(Br)o1)Nc1cccc(S(=O)(=O)N2CCOCC2)c1 | 26.4%
CCOC(=O)N1CCN(C(=O)c2ccc(S(=O)(=O)c3ccc(C)cc3)c(NC(C)=O)c2)CC1 | 50.8% (active)
Cc1ccc(-n2nc3c(=O)n(C(C)C(=O)NCc4ccc5c(c4)OCO5)nc(C)c3c2C)cc1 (stereo unspecified) | 32.4%
C=CCNCCCCOc1ccccc1 | -9.48%
CCC(NC(=O)c1cc(COc2ccc(F)c(F)c2)on1)c1ccncc1 (stereo unspecified) | 5.8%
C=CCSc1nsc(NC(=O)Nc2cccc(C(C)=O)c2)n1 | 94.3% (active)
Cc1ccccc1CNC(=O)CCC(=O)N1Cc2ccccc2Oc2ncccc21 | 18.7%
COc1ccc(N2C(=O)C(O)C2c2ccc(C)cc2)cc1 (stereo unspecified) | 17.5%
Cc1ccc(C)c(-n2nnnc2SCC(=O)c2c(N)n(C)c(=O)n(C)c2=O)c1 | 24.7%
CC(C)(C)OC(=O)C[C@@H]1C/C=C\C[C@@H](CC(=O)N[C@@H](CO)Cc2ccccc2)C(=O)N2CCC[C@H]2COC1=O | 9.85%
COCc1c(C(=O)N/N=C(\C)c2ccncc2)nnn1-c1nonc1N | -11.6%
O=C(Nc1ccc(N2CCN(C(=O)C3CC3)CC2)cc1)c1cccs1 | -10.3%

SMILES | inhibition
O=C(O)CC12CC3CC(C1)CC(n1ncc(NCc4ccc(F)cc4)c(Cl)c1=O)(C3)C2 | -8.77%
CC(=O)N1CCN(CC(=O)Nc2ccc(SC(F)F)cc2)CC1 | -2.95%
COc1ccccc1N1CCN(c2ccc([N+](=O)[O-])nc2)CC1 | 16.1%
CCc1noc(C)c1C(=O)Nc1nc2ccc(OC)cc2s1 | 0.6%
O=C(NNC(=O)C1C2CCC(C2)C1C(=O)O)c1ccc(Cl)cc1 (stereo unspecified) | -14%
O=C(Cn1ccc2cc(S(=O)(=O)N3CCCC3)ccc21)NCc1ccccc1 | 12.6%
Cc1ccc(C(=O)O)cc1NC(=O)c1ccc(Cn2nc(C)c(Cl)c2C)o1 | 2.65%
CSc1nc(-c2ccccc2)nc(C(Cl)Cl)n1 | 101% (active)
CN(C)CCCNC(=O)/C=C/c1ccc(OCc2c(F)cccc2Cl)cc1 | 41.4%
Cc1ccnc(NC(=O)C2CCN(S(=O)(=O)c3c(C)c(C)cc(C)c3C)CC2)c1 | 84.8% (active)
OC(CNCCc1ccc(Cl)cc1Cl)COc1ccccc1 (stereo unspecified) | -3.6%
O=C(Nc1nc2ccc([N+](=O)[O-])cc2s1)c1ccc(S(=O)(=O)N2CCCc3ccccc32)cc1 | 96.6% (active)
C/C(=N\N=C(N)N)c1ccc(Cl)cc1 | 52% (active)
Cc1ccccc1NC(=O)NCC1CCN(Cc2cccc(Cl)c2)CC1 | 8.22%
CCN1CCCC1CNC(=O)c1cc2c(=O)n(C)c3ccccc3c2n1C (stereo unspecified) | 18.3%
Cc1ccc(Cl)c(NC(=O)CN(C)CC(=O)Nc2ccc(F)c(F)c2F)c1Cl | -0.971%
Cc1cccc(C(=O)N2CCCC(Nc3ccc(C(C)C)cc3)C2)n1 (stereo unspecified) | -5.26%
Cc1ccc2nc(N(CCN(C)C)C(=O)C3=COCCO3)sc2c1 | 23.3%
Cc1cc(NC(=O)CCC(=O)N(Cc2ccccc2)C(C(=O)NC2CCCC2)c2ccc(C)o2)no1 (stereo unspecified) | 16.1%
CCOP(=O)(OCC)C(Nc1cccc(C)c1)c1ccc(F)cc1 (stereo unspecified) | -2.51%
COc1ccc(C/C(C)=N/NC(=O)c2ccncc2)cc1 | -14.9%
COc1ccc(OC)c(C2C3=C(N=c4s/c(=C\c5cccc(O)c5)c(=O)n42)c2ccccc2CC3)c1 (stereo unspecified) | 79.2% (active)
O=C(CCN1C(=O)c2ccccc2C1=O)NNC(=O)c1ccc(Cl)cc1Cl | -2.94%

SMILES | inhibition
CCN(CC)CCCNC(=O)CCc1ccccc1 | 27.2%
CC(OC(=O)CNC(=O)c1ccc(Cl)c([N+](=O)[O-])c1)C(=O)NCc1ccco1 (stereo unspecified) | 27.3%
O=C(CNC1CCCCC1)NCC1(c2ccccc2)CCCC1 | 2.11%
N#Cc1cccc(CSc2ncnc(N)n2)c1 | 7.81%
CN(C)CCn1c(=S)[nH]c2ccc(Cl)cc2c1=O | 8.17%
Cc1cccc2sc(N(CCCN(C)C)C(=O)CCS(=O)(=O)c3ccccc3)nc12 | 98.7% (active)
COc1cc(C(=O)OCC(=O)NC23CC4CC(CC(C4)C2)C3)cc(OC)c1OC | 11.3%
O=C(NNC1CC(=O)N(c2cccc(Cl)c2)C1=O)c1cccnc1 (stereo unspecified) | 14.9%
COc1ccccc1OCCCC(=O)Nc1ccc2c(c1)OCCO2 | 6.28%
CN=C(NC#N)NCCSCc1nc[nH]c1C | 2.92%
Cc1ccc(NC(=O)Cn2nnc(C(=O)NCc3ccco3)c2N)c(C)c1 | 11.7%
COc1ccc(-c2cn[nH]c2-c2ccc(OC)cc2)cc1 | 63.5% (active)
Cc1cccc(OCC(O)CN2CCN(S(=O)(=O)c3ccc(C)cc3C)CC2)c1 (stereo unspecified) | -4.83%
O=C1c2ccccc2C(=O)C1c1ccccc1F | -3.2%
O=C(Nc1ccncc1)c1c(F)cccc1F | 52.1% (active)
CC(C)CC(CCc1ccccc1)OS(N)(=O)=O (stereo unspecified) | -32.9%
CC1CCN(C(=O)/C(=C\c2ccccc2F)NC(=O)c2ccccc2)CC1 | 8.33%
Cc1cccc(N2C(=O)N3[C@H](c4ccc(F)cc4)[C@@H]4C(=O)N(C5CCCCC5)C(=O)[C@@H]4[C@]3(Cc3ccccc3)C2=O)c1 | 18.2%
CN(C(=O)CSc1cccc[n+]1[O-])C1CCCCC1 | 20.9%
N/C(=N\OC(=O)Cc1ccccc1[N+](=O)[O-])c1ccc(Br)cc1 | -0.461%
COc1ccc(CN(C)C(=O)CC(c2ccccc2)c2ccccc2)cc1 | 2.66%
Cc1ccc(/C=C/C(=O)OCC(=O)Nc2cccnc2Cl)cc1 | 7.79%
Cc1nc(-c2ccccc2)cn2c1nc1ccccc12 | 14.8%

SMILES | inhibition
COc1ccc(-c2nnc(SC(C)C(=O)NC3CC3)o2)cc1 (stereo unspecified) | 19.9%
COCCCNC(=O)/C=C/c1ccc(OCc2c(F)cccc2Cl)cc1 | -0.73%
C/C(=N\NC(=O)c1ccccc1F)c1ccccn1 | 64.2% (active)
O=C(CN1C(=O)/C(=C\c2ccccc2F)SC1=S)Nc1nc2ccccc2s1 | -22.4%
Cc1cc(=O)oc2cc(OCCC[n+]3ccccc3)ccc12 | -31%
COc1ccc(CC(=O)N[C@@H]2c3cc(OC)c(OC)cc3C[C@H]2OCc2ccccc2)cc1 | 38.6%
COc1ccc2cc1Oc1ccc(cc1)C[C@H]1c3cc(c(OC)cc3CCN1C)Oc1c(O)c(OC)cc3c1[C@H](C2)N(C)CC3 | 98.4% (active)
CC(=N\NC(=O)c1cc(Br)ccc1O)/C(=N/O)C(=O)Nc1ccccc1 | 36.7%
COc1ccc(CN(C)C(=S)Nc2ccc(Cl)cc2Cl)cc1 | 2.13%
COc1cc(/C=N/NC(=O)Nc2ccccc2)ccc1OCCOc1ccccc1C | 63.8% (active)
COc1ccc(C(=O)O/N=C(\N)Cc2ccc(Cl)cc2Cl)cc1OC | 97.2% (active)
Brc1c(CSc2nncc3ccccc23)nc2ccccn12 | 21.7%
O=C(Nc1ccc(N2CCN(C(=O)c3cccs3)CC2)cc1)c1cccnc1Cl | -22.2%
CN(C)/C(CN1CCCCC1)=C1\N=C(c2ccccc2)OC1=O | 0.454%
CCCC[C@@H]1CN=C(N)N1CCc1cccc(F)c1 | -13.6%
CCn1cc(CCC(=O)NCc2ccc(F)cc2)c2ccccc21 | -7.13%
CC(=O)Nc1c2c(nn1-c1cccc(C)c1)CSC2 | 18%
Oc1c(CN2CCCC2)cc(COCc2ccccc2)c2cccnc12 | 75.7% (active)
COc1ccc2nc(NC(=O)NC3CCCCC3)sc2c1 | -142%
Cc1nnc(Nc2ccccc2F)s1 | 1.11%
O=C(CCl)Nc1cccc(CP(=O)(c2ccccc2)c2ccccc2)c1 | 96.3% (active)
Cn1cc(S(=O)(=O)NC(c2ccccc2)c2ccccc2)c(=O)n(C)c1=O | 7.36%
